Assay results as given in PubChem BioAssay (NCI).
“And” between values parts separate entries of the source, which are not always exact repeats. Equal entries are not always repeated. Compounds without any hit were thinned out: in the full panel of roughly 83,000, 20% have a hit.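 Step 1: grow cells in 96-well plates. Step 2: add test compound at a single concentration. Step 3: incubate 48 h. Step 4: record percent growth.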 The source made the active and inactive calls. How the source made its calls: active means growth percent below 10; inactive means the rest.

The compounds below were run on HL-60(TB) leukemia (assay: NCI-60 one-dose screen, 48 h (100 = growth as untreated, 0 = no growth, -100 = all killed)). Details: 10 µM unless noted.

SMILES	growth
O=C(CCl)Nc1ccc(C(=O)/C=C/c2cc3ccccc3nc2Cl)cc1	-17.4% (active) and 30.5% (inactive)
COc1cc(CNC(=O)[C@]23CCC(C)(C)CC2C2=CCC4[C@@]5(C)CCC(OC(C)=O)C(C)(C)C5CC[C@@]4(C)[C@]2(C)CC3)ccc1OCc1cn(-c2ccc(Cl)cc2Cl)nn1 (some centres not stated)	105% (inactive)
N#Cc1ccc(-c2nn(-c3ccc(C(=O)O)cc3)cc2CNc2cc(Cl)cc(C(F)(F)F)c2)cc1	7.71% (active)
Cc1ccc(C2CC(c3ccc(NC(=O)Nc4ccccc4)cc3)=NN2c2ccc(S(C)(=O)=O)cc2)cc1 (configuration not stated)	13.4% (inactive)
CCOC(=O)c1sc(N/N=C(\C)c2ccc3c(c2)Nc2ccccc2S3)nc1C	22.1% (inactive)
N#C/C(=C/c1ccc(Cl)cc1)c1nnc(NC(=O)c2ccc(-n3c(=O)[nH]c4ccccc4c3=O)cc2)s1	98.2% (inactive)
Cc1cccc(-c2nc(Nc3ccccc3C(=O)O)c3ccccc3n2)c1	39.4% (inactive)
O=C(Cc1ccc2c(c1)CN(C1CCC(=O)NC1=O)C2=O)NCc1cccc2ccccc12 (configuration not stated)	-24.9% (active)
CC(C)(C)OC(=O)/C=C/c1cccc2c1C(=O)NC(C)(c1cc3cc(Cl)ccc3oc1=O)N2 (configuration not stated)	-6.16% (active)
CCCCSc1nc(NCCc2c[nH]c3ccccc23)c(C#N)c(-c2ccc(F)cc2)n1	53.8% (inactive)
Cc1occc1C(=O)NN1C(=O)/C(=C/C=C/c2ccc([N+](=O)[O-])o2)SC1=S	0.964% (active)
O=C(N/C(=C1/OCCN1Cc1ccccc1)[P+](c1ccccc1)(c1ccccc1)c1ccccc1)c1ccccc1	-13.1% (active)
CC12CC[C@@H]3[C@]4(C)COC(c5cn[nH]c5-c5cccc(Cl)c5)O[C@@H]4CC[C@@]3(C)[C@@H]1CC(C1=CCOC1=O)O2 (some centres not stated)	22.3% (inactive)
OCNc1ccc(-n2cnc3cc(-c4ccc(O)cc4)ccc32)cc1C(F)(F)F	-2.45% (active)
Cc1ccc(C(=O)C[n+]2cccc3c4ccccc4ccc32)cc1	1.77% (active)
O=C(CNc1nc(-c2ccccc2)cs1)Nc1ccccc1	-30.5% (active)
COc1cc(-c2ccc(/C=N/NC(=O)c3[nH]c4ccc(Br)cc4c3-c3ccccc3)s2)cc(OC)c1OC	99% (inactive)
COC(=O)C[C@](O)(CCCC(C)(C)O)C(=O)O[C@H]1C(OC)=C[C@@]23CCC(=O)N2CCc2cc4c(cc2[C@@H]13)OCO4	97.4% (inactive)
COc1cc(-c2cc(-c3cccc(OCC(=O)O)c3)[nH]c(=O)c2C#N)cc(OC)c1OC	80.6% (inactive)
O=C(NC(=S)N1CCN(c2ncnc3c2cnn3-c2ccccc2)CC1)c1ccc(Br)cc1	90.8% (inactive)
O=C1N/C(=N\c2nccs2)S/C1=C\c1cccs1	25.1% (inactive)
CC(=O)Nc1ccc(S(=O)(=O)Nc2ccc(-c3ccc4c(c3)NC(=O)/C4=C\c3ccc[nH]3)cc2)cc1	84.2% (inactive)
CC(=O)Nc1ccc(-c2cn(-c3cccc(C(=O)Nc4ccc(N5CCN(C)CC5)cc4)c3)nn2)cn1	64.6% (inactive)
O=C(CSc1nnc(-c2ccc3nc(-c4ccccc4)[nH]c3c2)o1)Nc1ccc(Cl)cc1	46.7% (inactive)
COc1cc(/C=C/C(=O)c2cnn(-c3cc(=O)[nH]c4ccc(C)cc34)c2C)cc(OC)c1OC	-28.4% (active)
CC(=O)Nc1ccc(C(=O)NC(=S)Nc2ccc(S(N)(=O)=O)cc2)cc1	95.5% (inactive)
NS(=O)(=O)c1ccc(NC(=O)CSc2ccc(-c3ccc(Cl)cc3)nn2)c(Br)c1	98% (inactive)
